{"source": "PubChem BioAssay AID2315", "about": "(National Center for Advancing Translational Sciences (NCATS), 2010)", "note": "About 27,000 (9.3%) of roughly 290,000 compounds were called active. The full list was thinned out, with actives kept by preference. Values without a mark were called inactive. No stated cut-off is given here; in the data, active means inhibition mostly above about 28% (no sharp cut-off); inactive means mostly below about 43%.", "data": [{"assay": "A qHTS for Small Molecule Inhibitors of Shiga Toxin; further: 0% is about no effect", "conditions": "Vero cells, Shiga toxin protein synthesis inhibition reporter; at 38.7 µM, stronger effect = higher value", "values": [{"molecule": "O=C1CN(C(=O)c2ccccc2F)C(c2ccc(F)cc2)c2cc(F)ccc2N1", "note": "(configuration not stated)", "inhibition": "18%"}, {"molecule": "CCCCCN(C(=O)CCC(=O)OCC(=O)NCc1ccc(OC)cc1)c1c(N)n(CCCC)c(=O)[nH]c1=O", "inhibition": "-10.9%"}, {"molecule": "Cc1oc(-c2ccccc2F)nc1CS(=O)CC(=O)NCCN1CCCCC1C", "note": "(configuration not stated)", "inhibition": "-8.05%"}, {"molecule": "CCOC(=O)C1CCN(S(=O)(=O)c2c(C)noc2C)CC1", "inhibition": "30.7%"}, {"molecule": "Fc1ccc(COc2cccc(-c3n[nH]c(=S)o3)c2)cc1", "inhibition": "2.21%"}, {"molecule": "Cc1cc(C)c(NC(=O)CSc2nc3ccncc3[nH]2)c(C)c1", "inhibition": "-6.43%"}, {"molecule": "CC1CCN(C(=O)/C(=C\\c2ccccc2F)NC(=O)c2ccccc2)CC1", "inhibition": "-2.65%"}, {"molecule": "Cc1ccc(C)c(NS(=O)(=O)c2c(C)[nH]c(C)c2C(=O)N2CCCCC2)c1", "inhibition": "2.83%"}, {"molecule": "CC(=O)N1CCOc2ccc(S(=O)(=O)N3CCC(C(=O)Nc4ccccc4F)CC3)cc21", "inhibition": "-3.81%"}, {"molecule": "Cc1cccc(-n2cnc(C(=O)NNC(=S)Nc3ccccc3)c2)n1", "inhibition": "-10.7%"}, {"molecule": "O=C(Cn1c(NCCO)nc2ccccc21)c1ccc(Cl)cc1Cl", "inhibition": "-8.74%"}, {"molecule": "COC(=O)c1ccc(-n2cnc3ccccc32)nc1", "inhibition": "159% (active)"}, {"molecule": "COc1ccc(C)cc1NC(=O)CN(C)S(=O)(=O)c1ccc2c(c1)n(C)c(=O)c(=O)n2C", "inhibition": "3.45%"}, {"molecule": "Cc1csc(=Nc2ccccc2)n1CCO", "inhibition": "-5.67%"}, {"molecule": "CCOC(=O)c1nn(-c2cccc(C)c2)cc1C(=O)c1ccccc1", "inhibition": "152% (active)"}, {"molecule": "COc1ccc(Nc2cc(Sc3ccc(OC)cc3)ncn2)cc1", "inhibition": "4.28%"}, {"molecule": "Cc1cc(-c2ccc(S(=O)(=O)N3CCc4ccccc4C3)s2)on1", "inhibition": "-19.6%"}, {"molecule": "Nc1nc(SCC(=O)Nc2cc(C(F)(F)F)ccc2Cl)[nH]c(=O)c1NC(=O)c1ccco1", "inhibition": "-1.11%"}, {"molecule": "Cc1cc(C)cc(N(CCC#N)C(=O)CN2C(=O)NC3(CCCC3)C2=O)c1", "inhibition": "23%"}, {"molecule": "Oc1ccc(N=Cc2sc3ccccc3c2Cl)cc1", "inhibition": "77.5% (active)"}, {"molecule": "Cn1cc(Cl)c(C(=O)NNC(=S)Nc2cccc(Cl)c2)n1", "inhibition": "49.5% (active)"}, {"molecule": "COc1cc2cc(C(=O)N/N=C/c3cccc(OC)c3OC)[nH]c2cc1OC", "inhibition": "3.08%"}, {"molecule": "CC(=O)Nc1ccc(S(=O)(=O)N2CCN(C3CCCCCCC3)CC2)cc1", "inhibition": "-14.3%"}, {"molecule": "O=C(Cc1cc(=O)[nH][nH]1)N/N=C/c1ccccc1[N+](=O)[O-]", "inhibition": "13.6%"}, {"molecule": "CC(CCc1ccccc1)NC(=O)c1ccc(Br)o1", "note": "(configuration not stated)", "inhibition": "0.792%"}, {"molecule": "CC(=O)NC(CC(=O)O)c1ccc(F)cc1", "note": "(configuration not stated)", "inhibition": "-5.08%"}, {"molecule": "Cc1cccc(CSc2nnc(NC(=O)CSc3nnc(C)s3)s2)c1", "inhibition": "-22%"}]}]}
